Drawing on ChEMBL document CHEMBL1201862, “PubChem BioAssay data set” (2004), this text covers Potency for 64 compounds.

Molecules are shown by their SMILES. About 2,100 (0.53%) of roughly 400,000 compounds were called active. Not shown: some 14% with an inconclusive outcome. No rule for the calls is given here. Many of the other results were omitted from the sample, so actives are more common in it than they were.

The target of this test is Ataxin-2 (Homo sapiens) (UniProt Q99700). Description: qHTS for Inhibitors of ATXN expression. The class given is functional.
Sequence of Ataxin-2 (Homo sapiens) (Q99700 whole entry): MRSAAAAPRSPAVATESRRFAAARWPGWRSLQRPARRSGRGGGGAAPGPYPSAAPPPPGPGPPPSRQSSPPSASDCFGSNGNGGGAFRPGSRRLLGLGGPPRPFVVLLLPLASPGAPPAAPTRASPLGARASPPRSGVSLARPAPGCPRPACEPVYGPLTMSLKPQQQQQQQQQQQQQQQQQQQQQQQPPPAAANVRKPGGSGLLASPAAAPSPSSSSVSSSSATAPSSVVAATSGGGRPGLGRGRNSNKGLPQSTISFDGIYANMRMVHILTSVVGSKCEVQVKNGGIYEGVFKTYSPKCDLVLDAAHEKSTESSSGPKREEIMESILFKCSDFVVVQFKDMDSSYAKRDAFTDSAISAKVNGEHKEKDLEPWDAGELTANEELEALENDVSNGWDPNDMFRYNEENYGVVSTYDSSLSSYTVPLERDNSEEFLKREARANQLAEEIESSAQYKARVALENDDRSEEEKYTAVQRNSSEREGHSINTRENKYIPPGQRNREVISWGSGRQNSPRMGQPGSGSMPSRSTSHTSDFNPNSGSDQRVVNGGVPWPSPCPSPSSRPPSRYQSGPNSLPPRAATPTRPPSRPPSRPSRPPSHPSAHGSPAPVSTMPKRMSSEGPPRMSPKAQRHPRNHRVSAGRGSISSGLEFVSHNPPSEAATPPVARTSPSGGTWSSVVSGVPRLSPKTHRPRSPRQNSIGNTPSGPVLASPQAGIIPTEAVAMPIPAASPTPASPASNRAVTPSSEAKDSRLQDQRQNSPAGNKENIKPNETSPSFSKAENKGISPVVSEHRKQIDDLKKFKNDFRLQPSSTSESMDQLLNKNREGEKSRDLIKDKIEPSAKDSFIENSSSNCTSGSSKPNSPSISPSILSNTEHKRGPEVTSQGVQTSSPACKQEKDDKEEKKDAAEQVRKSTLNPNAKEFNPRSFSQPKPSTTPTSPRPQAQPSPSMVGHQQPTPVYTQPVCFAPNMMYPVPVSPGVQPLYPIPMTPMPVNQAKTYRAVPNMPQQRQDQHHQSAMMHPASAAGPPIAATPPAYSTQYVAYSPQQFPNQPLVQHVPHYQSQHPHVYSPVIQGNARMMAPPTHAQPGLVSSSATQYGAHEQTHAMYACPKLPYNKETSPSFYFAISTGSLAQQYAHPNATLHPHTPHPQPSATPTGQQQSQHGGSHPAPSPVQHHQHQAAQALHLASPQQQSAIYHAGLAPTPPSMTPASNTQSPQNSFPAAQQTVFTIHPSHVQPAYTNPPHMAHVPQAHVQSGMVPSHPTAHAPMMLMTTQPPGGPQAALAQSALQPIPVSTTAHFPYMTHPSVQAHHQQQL
Turning to `CCOC(=O)c1sc(NC(=O)c2ccoc2C)c(C(N)=O)c1C`, the Potency entry is “inactive”.
The result for `CCc1ccc(/C(C)=N/NC(=O)c2ccc(-n3cnnn3)cc2)cc1` reads “inactive”; that for `COc1ccc(Cl)cc1CNCCCSc1ncccn1`, “inactive”.
As to `O=C1c2cccc3c([N+](=O)[O-])ccc(c23)C(=O)N1c1ccc(Cl)cn1`, the Potency result was “inactive”.
The result for `COc1ccc(C2C=C(c3ccccc3)Nc3nc(NS(=O)(=O)c4ccccc4)nn32)cc1` (centres undefined) reads “inactive”; that for `Cc1ccc(CSc2nnc(SCC(=O)N/N=C/c3c[nH]c4ccccc34)s2)cc1`, 5.97 µM (active).
Under `CCc1ccc(CN2CCN(c3ncccn3)CC2)cc1` stands “inactive”.
`CCOc1ccc2nc3cc(N=Nc4ccc(N)nc4N)ccc3c(N)c2c1`: the Potency is 10.6 µM (active).
The result for `O=C1C=CC(c2c[nH]c3ccccc23)CC1` (centres undefined) reads 35.5 µM (active).
The result for `CN(c1ccccc1)S(=O)(=O)c1ccc(Cl)c(C(=O)Nc2nn[nH]n2)c1` reads “inactive”.
Under `N#Cc1c(-c2ccncc2)cc(-c2ccc(F)cc2)nc1N` stands “inactive”.
Regarding `N#CC1=C(N)Oc2cc(O)ccc2C1c1ccc(Br)s1` (centres undefined), the Potency entry was “inactive”.
Under `C/C(=N\c1ccc(C)cc1C)c1sc2ccccc2c1O` stands “inactive”; under `O=c1nc2ccc(Cl)cn2c2ccc(S(=O)(=O)N3CCOCC3)cc12`, “inactive”; under `O=C(CCCCC(=O)NN=Cc1ccc(Cl)cc1)NN=Cc1ccc(Cl)cc1`, 39.8 µM (active).
Under `O=C(O)c1ccccc1N(Cc1ccccc1)C(=O)COc1ccccc1` stands “inactive”; under `Cc1cccc(NC2=NC(=O)/C(=C/c3cccnc3)S2)c1`, “inactive”; under `CCN1CN=C(S)N(c2ccccc2C)C1`, “inactive”.
For the compound `O[C@H]1C[C@H](c2ccc(Cl)cc2)N(Cc2cccs2)C[C@@H]1n1cc(-c2ccc(F)cc2)nn1`, the Potency is 25.1 µM (active).
The result for `CN1CCN(CC/C=C2/c3ccccc3Sc3ccc(S(=O)(=O)N(C)C)cc32)CC1` reads 35.5 µM (active); that for `Cc1ccc(S(=O)(=O)N2CCN(C(=O)c3cc(C4CC4)nc4c3cnn4C(C)C)CC2)cc1`, “inactive”.
Under `O=c1c2sccc2nc(SCc2cc(=O)n3cc(Cl)ccc3n2)n1Cc1ccccn1` stands “inactive”; under `O=C1CSC(c2cccc([N+](=O)[O-])c2)N1C1CC2CCC1C2` (centres undefined), “inactive”.
The result for `COc1ccc(-c2nc(CCl)cs2)cc1OC` reads “inactive”; that for `CC(=O)Oc1c(-c2ccc(Br)o2)oc2ccccc2c1=O`, “inactive”.
`COc1cc(C(=O)OCC(=O)Nc2ccc(S(=O)(=O)NC3=NCCCCC3)cc2)cc(OC)c1OC`: the Potency entry was “inactive”.
As to `CCOC(=O)c1cc(-c2ccc3c(c2)OCO3)nc2onc(C)c12`, the Potency result is “inactive”.
The result for `CCN(CC)C(=O)C1=C(C)N(Cc2ccc(C(C)(C)C)cc2)C(=O)C(CC(=O)NCCCCc2ccccc2)C1` (centres undefined) reads 35.5 µM (active); that for `COc1ccc(C(=O)N[C@H](C(=O)NCCc2ccc3c(c2)OCCO3)C(C)C)cc1`, “inactive”; that for `N=c1oc2cc(O)ccc2cc1C(=O)Nc1ccc(Br)cc1`, “inactive”.
For the compound `O=C(NNC(=O)c1csc(-c2cccs2)n1)c1ccc(Cl)cc1`, the Potency was 22.4 µM (active).
The result for `CCN(C(=O)COC(=O)CCS(=O)(=O)c1ccccc1)c1c(N)n(Cc2ccccc2)c(=O)[nH]c1=O` reads “inactive”; that for `COC(=O)c1ccc(N/C=C\C(=O)c2ccc3c(c2)OCO3)cc1`, “inactive”; that for `Cn1c(O)c(/C=N/NC(=O)c2cc3ccccc3cc2O)c2ccccc21`, “inactive”.
The result for `CN(C(=O)COC(=O)c1ccc([N+](=O)[O-])cc1N)c1ccccc1` reads “inactive”; that for `O=C(CN1C(=O)CSc2ccc(C(F)(F)F)cc21)Nc1ccccc1`, “inactive”.
The result for `O=C(/C=C/c1cn(CC(O)CN2CCc3ccccc32)c2ccccc12)c1ccc(Br)cc1` (centres undefined) reads “inactive”.
For the compound `O=S(=O)(Nc1ccc(C(O)(C(F)(F)F)C(F)(F)F)cc1)c1cccc2ccccc12`, the Potency is 44.7 µM (active).
The result for `N#C/C(=N/Nc1ccc(OC(F)(F)F)cc1)C(N)=S` reads 10 µM (active); that for `Cc1ccc(CN2CCSCC2)cc1`, “inactive”; that for `CCC(c1nnnn1Cc1ccco1)N(CCc1ccccc1)Cc1cc2cc(C)ccc2nc1O` (centres undefined), 39.8 µM (active).
On to `CCn1ccnc1CN1CCc2c([nH]c3ccccc23)C1CC(C)C` (centres undefined), for which the Potency result was “inactive”.
For `Cc1ccc2cccc(OCC(=O)Nc3ccc4c(c3)OCO4)c2n1`, the Potency result was “inactive”.
Take `O=C(CCn1c(=S)oc2ccccc21)Nc1ccccc1F`: the Potency entry was “inactive”.
Under `CC(=O)Oc1ccccc1C(=O)C=Cc1cccc([N+](=O)[O-])c1` stands 39.8 µM (active); under `COc1cccc(/C=C2\SC(=S)N(CC(=O)N(C)C3CCS(=O)(=O)C3)C2=O)c1` (centres undefined), 35.5 µM (active).
Under `O=C(NCC(O)c1ccc([N+](=O)[O-])cc1)C1CCCCC1` (centres undefined) stands “inactive”.
Under `O=C(CN1C(=O)NC2(CCCCC2)C1=O)Oc1ccc2c(C(F)(F)F)cc(=O)oc2c1` stands “inactive”.
For `Cc1cc(C)c(C#N)c(OCc2ccc(Cl)nc2)n1`, the Potency entry is “inactive”.
The result for `Cc1nn2c(NC(C)C)c3c(nc2c1-c1ccccc1)CCC3` reads “inactive”.
On to `CCC(C(=O)NCc1cccc(C)c1)n1nc(C)c2c(C)n(-c3ccccc3)nc2c1=O` (centres undefined), for which the Potency entry is “inactive”.
The result for `COC(=O)Cc1c(C)c2ccc3c(c2oc1=O)CN(Cc1ccccc1OC)CO3` reads “inactive”; that for `Cc1c(Br)c(=O)oc2c(Br)c(O)ccc12`, “inactive”.
The result for `COc1ccc(OC)c(/C=C2\Oc3cc(OCC(=O)N4CCC[C@H]4C(=O)O)ccc3C2=O)c1` reads “inactive”.
The result for `Cn1cc(/C=C2\SC(=O)N(c3ccccc3)C2=O)c2ccccc21` reads “inactive”.
`COc1cc(OC)c(N2CC(C(=O)Nc3cccc(C(=O)NC4CC4)c3)CC2=O)cc1Cl` (centres undefined): the Potency result is “inactive”.
Under `COCc1ccc(C(=O)Nc2ccccc2C(=O)NCc2cccnc2)cc1` stands “inactive”; under `CC(C)(C)NC(=O)Cn1c(SCC(=O)NC2CC2)nc2ccccc21`, “inactive”; under `CC(=O)Nc1sc(C)c(C)c1C(=O)OCC(=O)NCc1ccc(Cl)cc1`, “inactive”.
Regarding `Cc1ccc(O)c(-c2n[nH]c3c2C(c2ccccc2F)N(Cc2ccco2)C3=O)c1` (centres undefined), the Potency is 39.8 µM (active).
The result for `CC(C)n1c(=N)c(C(=O)NCc2cccnc2)cc2c(=O)n3ccccc3nc21` reads “inactive”.
The result for `O=C(CCl)N1CCN(S(=O)(=O)c2ccc3c(c2)CCC3)CC1` reads 8.91 µM (active).
The result for `CCCNC(=O)c1ccc2c(O)c(O)c(-c3ccsc3)nc2c1` reads “inactive”; that for `O=C(OCc1ccc(O)cc1)c1c(-c2ccsc2)oc2ccc(N3CCOCC3)cc12`, “inactive”.
